Reference: PubChem BioAssay AID1159580 (chemical genetic matrix, 2015)
Out of some 5,500 compounds screened, about 2,000 (36%) were called active. Another 18% or so got no clear call; they are omitted. No stated cut-off is given here; in the data, active means normalized growth mostly below about 0.91 (no sharp cut-off); inconclusive means no clear call, values can overlap the other calls; inactive means mostly above about 0.92. Some of the results follow.

Assay: chemical genetic growth profiling, strain panel (AID 1159580);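 further: tested at 20 µM; growth read once vehicle control cultures reached saturation at 30 °C; 1 = growth at the plate median or of vehicle wells; lower values mean less growth of the strain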
Conditions: S. cerevisiae deletion strains, growth OD

Measured: normalized growth

COc1ccc2c(c[n+](C)c3c4cc5c(cc4ccc23)OCO5)c1OC
active: locus YAL040C, strain CLN3, hits give low values 0.583 | locus YER002W, strain NOP16, hits give low values 0.58 | locus YGR078C, strain PAC10, hits give low values 0.496 | locus YMR307W, strain GAS1, hits give low values 0.131 | locus YNL175C, strain NOP13, hits give low values 0.519 | locus YNL197C, strain WHI3, hits give low values 0.69 | locus YNL224C, strain SQS1, hits give low values 0.255 | locus YOR083W, strain WHI5 (second series), hits give low values 0.175
